Experimental data as given in PubChem BioAssay (NCATS).
Results filed as inconclusive are left out. Where a call stands in place of a potency, no number is given. Activity calls are given as the source filed them. Calls follow the shape of the dose curve; as a rule, active = well fitted curve in the direction sought with a large enough effect; inconclusive = small, poorly fitted or top-dose-only effect, or another doubt; inactive = no such curve, though single readings can be large; an effect the other way counts as inactive or inconclusive.

How the values were obtained:
[1] = qHTS for Inhibitors of the Aldehyde Dehydrogenase Family (ALDH1A2, ALDH1A3, ALDH2, ALDH3A1) (AID 2061307); also: nearly all actives have a fitted effect of over 50% in size; as to potency: test system not described further here
[2] = biological target: Aldehyde dehydrogenase, mitochondrial (Homo sapiens) (UniProt P05091); assay: qHTS for Inhibitors of the Aldehyde Dehydrogenase Family (ALDH2) Primary screen (AID 2061308); also: nearly all actives have a fitted effect of over 55% in size
[3] = biological target: Retinal dehydrogenase 2 (Homo sapiens) (UniProt O94788); assay: qHTS for Inhibitors of the Aldehyde Dehydrogenase Family (ALDH1A2) Confirmation screens (AID 2061314); also: nearly all actives have a fitted effect of over 65% in size
[4] = biological target: Retinaldehyde dehydrogenase 3 (Homo sapiens) (UniProt P47895); assay: qHTS for Inhibitors of the Aldehyde Dehydrogenase Family (ALDH1A3) Primary screen (AID 2061315)
[5] = biological target: Aldehyde dehydrogenase 1A1 (Homo sapiens) (UniProt P00352); assay: qHTS for Inhibitors of the Aldehyde Dehydrogenase Family (ALDH1A1) Confirmatory screens (AID 2061316); also: nearly all actives have a fitted effect of over 65% in size
Potency is read from the fitted curve at half-maximal effect.

Compound | Potency [1] | Potency [2] | Potency [3] | Potency [4] | Potency [5]
O=S(=O)(c1ccccc1)N1CCN(c2nc(-c3ccc(Br)cc3)cs2)CC1 | 7.98 µM (active) | inactive | inactive | inactive | 10.1 µM (active)
COc1ccc(-c2nc3ccccc3c(=O)n2Cc2ccco2)cc1COc1ccc(NC(C)=O)cc1 | 20.1 µM (active) | inactive | 12.7 µM (active) | inactive | –
FC(F)Oc1ccc(C2=Nn3c(nnc3-c3ccccc3C(F)(F)F)SC2)cc1OCC1CC1 | 2.83 µM (active) | inactive | 17.9 µM (active) | inactive | inactive
COc1ccc(C2Nc3ccccc3C(=O)N2Cc2ccco2)cc1COc1ccc(NC(C)=O)cc1 (centres undefined) | inactive | inactive | – | inactive | –
Cc1ccnc(CC(=S)N2CCN(c3cccc(C(F)(F)F)c3)CC2)c1 | 10 µM (active) | inactive | 12.7 µM (active) | inactive | 10.1 µM (active)
O=[S+]([O-])(Nc1ccc(-c2nc3ccccc3[nH]2)cc1)c1ccc2c(c1)OCO2 | inactive | inactive | 15.9 µM (active) | inactive | inactive
O=C(Nc1nc(-c2ccccc2)cs1)c1ccncc1NS(=O)(=O)c1ccccc1Cl | 22.5 µM (active) | inactive | – | inactive | –
CCOC(=O)c1ccc(-n2cccc2/C=C2\NC(=O)NC2=O)cc1 | inactive | inactive | – | inactive | –
Cc1cc(-c2nnc3n2CCCCC3)c(C)n1-c1ccc(Cl)c(Cl)c1 | inactive | inactive | 20.1 µM (active) | inactive | 14.2 µM (active)
COc1ccc(C2=Nn3c(nnc3-c3ccc(OC)cc3)SC2)cc1 | 7.98 µM (active) | inactive | inactive | inactive | inactive
Cc1nc(-c2ccccc2)oc1-c1ccc2ncnc(NCc3ncc[nH]3)c2c1 | inactive | inactive | – | inactive | –
O=C(O)C1CCN(c2ncc(-c3ccc4c(c3)OCCCO4)s2)CC1 | 1.52 µM (active) | inactive | – | 447 nM (active) | –
Cc1cnc(-c2ccccc2C2COC2)nc1NCc1ccc(-n2ccnn2)cc1 | inactive | inactive | – | inactive | –
COc1ccc(C2c3c(ncn(CCN4CCOCC4)c3=N)Oc3ccc4ccccc4c32)cc1OC (centres undefined) | inactive | inactive | – | inactive | –
O=C([C@H](Cc1ccc(O[S+](=O)([O-])c2cccnc2)cc1)N[S+](=O)([O-])c1ccccn1)N1CCN(c2ccccc2)CC1 | 15.8 µM (active) | inactive | 7.98 µM (active) | inactive | 5.04 µM (active)
O=C(Nc1cncc(Cc2ccccc2)c1)c1ccc(-c2cccc([N+](=O)[O-])c2)o1 | 1.27 µM (active) | inactive | 12.7 µM (active) | inactive | 3.18 µM (active)
FC(F)(F)c1ccc(-c2ccc(CNc3nc(-c4ccccc4C(F)(F)F)nc4ccccc34)cc2)cn1 | 8.91 µM (active) | inactive | 25.2 µM (active) | inactive | 7.98 µM (active)
Cc1cc(C)nc(NC(=S)N2CC3CN(c4ncc(C(F)(F)F)cc4Cl)CC3C2)c1 (centres undefined) | inactive | 2.51 µM (active) | inactive | – | 12.7 µM (active)
COc1ccc(C2=Nn3c(nnc3-c3ccccc3OC)SC2)cc1 | 2.01 µM (active) | inactive | inactive | inactive | –
COc1ccc(C2=Nn3c(nnc3-c3cc(OC)ccc3OC)SC2)cc1 | 20 µM (active) | inactive | inactive | inactive | 14.2 µM (active)
COc1ccc(C2Nc3ccccc3C(=O)N2CCc2ccc(Cl)cc2Cl)cc1COc1ccc(NC(C)=O)cc1 (centres undefined) | 3.57 µM (active) | inactive | – | inactive | –
COc1ccc(C2Nc3ccccc3C(=O)N2Cc2ccccc2Cl)cc1COc1ccc(NC(C)=O)cc1 (centres undefined) | 8.96 µM (active) | inactive | – | inactive | –
O=S(=O)(c1ccc2c(c1)OCO2)N1CCN(S(=O)(=O)c2c(F)cccc2F)CC1 | inactive | inactive | – | inactive | –
COc1ccc(C2Nc3ccccc3C(=O)N2Cc2ccc(CNC(=O)CO)cc2)cc1COc1ccc(NC(C)=O)cc1 (centres undefined) | 4.49 µM (active) | inactive | 12.7 µM (active) | inactive | –
O=C(Nc1nc(-c2ccccc2)cs1)c1ccncc1NS(=O)(=O)c1ccc2ccccc2c1 | 2.51 µM (active) | inactive | 7.12 µM (active) | inactive | 8.96 µM (active)
COc1ccc(C2Nc3ccccc3C(=O)N2CCCN(C)C)cc1COc1ccc(NC(C)=O)cc1 (centres undefined) | 7.12 µM (active) | inactive | – | inactive | –
